Rows were chosen to be rich in hits. Some 5.4% of all compounds tested hit in one or more screens of this group.
Six1-Eya2 blk = Six1/Eya2 interaction inhibition; activity change, % (concentration not given with the values); actives 0.56% (n = 360,000); Q15475+O00167; AlphaScreen GST-Six1/His-Eya2 binding, biochemical; stronger effect = lower value; in the data active = activity change below about -65%; inconclusive = mostly about -30% to -63%; also: % is scaled to controls: 0 for no effect and ±100 for the full control effect
Target sequence (O00167 whole entry, looked up): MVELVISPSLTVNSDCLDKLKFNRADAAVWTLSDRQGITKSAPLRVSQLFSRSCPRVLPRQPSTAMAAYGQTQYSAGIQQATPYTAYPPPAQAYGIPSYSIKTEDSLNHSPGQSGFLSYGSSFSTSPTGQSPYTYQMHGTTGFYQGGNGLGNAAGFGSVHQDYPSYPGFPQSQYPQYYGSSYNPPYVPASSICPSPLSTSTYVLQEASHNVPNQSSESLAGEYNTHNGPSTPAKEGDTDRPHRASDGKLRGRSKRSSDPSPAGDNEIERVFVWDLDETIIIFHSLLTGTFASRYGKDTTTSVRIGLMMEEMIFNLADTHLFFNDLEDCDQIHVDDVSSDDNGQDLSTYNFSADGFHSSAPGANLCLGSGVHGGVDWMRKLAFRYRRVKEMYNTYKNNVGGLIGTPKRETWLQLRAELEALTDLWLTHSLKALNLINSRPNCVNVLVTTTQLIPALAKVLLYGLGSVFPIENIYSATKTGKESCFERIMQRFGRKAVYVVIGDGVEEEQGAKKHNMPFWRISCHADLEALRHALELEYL
Target sequence (Q15475 whole entry, looked up): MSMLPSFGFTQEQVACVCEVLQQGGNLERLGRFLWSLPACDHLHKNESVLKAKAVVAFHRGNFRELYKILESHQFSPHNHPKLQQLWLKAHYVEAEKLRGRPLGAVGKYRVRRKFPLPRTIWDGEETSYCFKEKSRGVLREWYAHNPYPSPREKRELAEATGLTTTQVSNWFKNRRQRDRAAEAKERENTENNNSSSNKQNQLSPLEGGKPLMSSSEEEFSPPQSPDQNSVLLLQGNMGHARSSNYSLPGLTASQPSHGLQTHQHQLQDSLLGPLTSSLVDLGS
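GST-Six1 + His-Eya2 (5X stock: 250/500 nM); Tris pH 8.0, 300 mM NaCl, 0.05% BSA, 0.02% Tween 20; GSH donor/Ni acceptor beads; 1 h 37 °C dark; AlphaScreen readout.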
CtBP-E1A blk = inhibitors of CtBP/E1A interaction; activity change, % (test concentration not listed); actives 0.49% (n = 340,000); AlphaScreen GST-E1A/His-CtBP binding, 1536-well; stronger effect = lower value; in the data active = activity change below about -65%; inconclusive = mostly about -30% to -63%; also: % is scaled to controls: 0 for no effect and ±100 for the full control effect
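Homogeneous bead-based format: GST-tagged E1A captured on glutathione donor beads, His-tagged CtBP on nickel acceptor beads; compounds precede bead addition by 2 h at 37 °C.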
RORgamma inh = inhibitors of mouse ROR gamma transcriptional activity; actives 5.4% (n = 310,000); Potency, µM (top dose mostly 53.6 µM), for inactives: at the highest dose activity change, negative = inhibition, most hits filed as inhibitors; Drosophila S2 Gal4-RORgamma UAS-luciferase reporter, 20 h; AID 2551; also: potency is read from the fitted curve at half-maximal effect; % is scaled to controls: 0 for no effect and ±100 for the full control effect; nearly all actives have a fitted effect of over 60% in size
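In this cell-based reporter format, copper sulfate (700 uM final) drives Gal4–ROR gamma fusion expression from a metallothionein promoter in Drosophila Schneider cells; compounds preincubated 1 hr, reporter read after 20 hr at ambient temperature.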
p53 reactivator = re-activators of mutant p53. H1299 p53-A138V BP100-luciferase reporter, luminescence, 24 h. Potency, µM (series often up to 92.2 µM), without a hit: top-dose activity change, positive = activation, actives largely listed as activators. actives 0.063% (n = 320,000); also: potency is read from the fitted curve at half-maximal effect; % of control where 0% means no effect; nearly all actives have a fitted effect of over 45% in size
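p53-null H1299 cells stably carrying temperature-sensitive p53-A138V and a BP100-luciferase reporter were pinned with compounds (4-point, 1:5 series) and held 24 hrs at 37 deg C. Luminescence was read 10 min after detection reagent.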
VP16 counter = Gal4-VP16 reporter inhibition counter-screen; Drosophila S2 Gal4-VP16 UAS-luciferase, luminescence, 20 h; Potency, µM (doses to about 53.6 µM), without a hit: at the highest dose activity, negative = inhibition, usual class: inhibitors; actives 3.5% (n = 310,000);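 also: Gal4-VP16 expression switched on by copper sulfate through the metallothionein promoter; potency is read from the fitted curve at half-maximal effect; % is scaled to controls: 0 for no effect and ±100 for the full control effect; nearly all actives have a fitted effect of over 50% in size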
The depositor's hits bear a star; [ ] = remark or other dose. Unless noted, calls follow the shape of the dose curve; as a rule, active = well fitted curve in the direction sought with a large enough effect; inconclusive = small, poorly fitted or top-dose-only effect, or another doubt; inactive = no such curve, though single readings can be large; an effect the other way counts as inactive or inconclusive.

For O=c1c2ncn([C@@H]3O[C@@H]4COP(=O)(O)O[C@H]4[C@H]3O)c2nc2[nH]c(-c3ccccc3)cn12 the results were RORgamma inh 22% and VP16 counter -7%.
`CC(=O)C1=C(c2ccc(Br)cc2)C(=O)c2ccccc2C1=O` gave Six1-Eya2 blk -25, CtBP-E1A blk -9, RORgamma inh 14µM*, p53 reactivator -23% and VP16 counter 6.3µM*.
`C[C@@H](NC(=O)c1[nH]cnc1C(=O)Nc1ccccc1)c1ccccc1` gave Six1-Eya2 blk -4, CtBP-E1A blk -7 and p53 reactivator -3%.
Screening Cc1cc(C(=O)N/N=C/c2c(C)[nH]n(-c3ccccc3)c2=O)n[nH]1 returned Six1-Eya2 blk -91*, CtBP-E1A blk -94*, RORgamma inh 10µM*, p53 reactivator 5% and VP16 counter inconclusive.
Screening CCn1c(SCC(=O)Nc2ccc(N3CCOCC3)cc2)nnc1-c1ccco1 returned Six1-Eya2 blk -8, CtBP-E1A blk 0 and p53 reactivator 1%.
`O=C(c1cc(-c2ccc(F)cc2)on1)N1CCCCCC1` gave Six1-Eya2 blk 6, CtBP-E1A blk 8, RORgamma inh -2%, p53 reactivator inconclusive and VP16 counter -10%.
`O=C(N/N=C/C(Cl)=C/c1ccc([N+](=O)[O-])cc1)C(=O)Nc1ccccc1C(=O)O` gave Six1-Eya2 blk -25, CtBP-E1A blk -92*, RORgamma inh 49%, p53 reactivator inconclusive and VP16 counter inconclusive.
Screening CCOC(=O)C1=C(C)NC(=O)NC1/C=C\c1ccccc1 (stereo not drawn) returned Six1-Eya2 blk 1, CtBP-E1A blk 0, RORgamma inh 1% and VP16 counter -11%.
`Cc1ccc(NC(=S)Nc2ccc3[nH]c(=O)[nH]c3c2)cc1C` gave Six1-Eya2 blk -3, CtBP-E1A blk -7, RORgamma inh 11µM*, p53 reactivator 0% and VP16 counter inconclusive.
`COc1ccc(C(=O)Nc2nc3ccc(OC)cc3s2)cc1` gave Six1-Eya2 blk inconclusive, CtBP-E1A blk -72*, RORgamma inh 1.4µM*, p53 reactivator -57% and VP16 counter 4.5µM*.
`N/C(=N\NC(=O)c1ccccc1Cl)c1cc2ccccc2oc1=O` gave Six1-Eya2 blk -2, CtBP-E1A blk -22, RORgamma inh 14µM*, p53 reactivator 9% and VP16 counter inconclusive.
Screening COCCn1c(N)c(N(Cc2ccccc2)C(=O)Cc2c(Cl)cccc2Cl)c(=O)[nH]c1=O returned Six1-Eya2 blk 4, CtBP-E1A blk 5, RORgamma inh -1%, p53 reactivator -2% and VP16 counter -6%.
`CN1CCN(C(=O)/C=C/c2ccccc2)CC1` gave Six1-Eya2 blk 2, CtBP-E1A blk 5, RORgamma inh 6%, p53 reactivator inconclusive and VP16 counter 2%.
For Fc1ccccc1-c1nc(-c2ccccc2)oc1NC1CCCCC1 the results were RORgamma inh 1% and VP16 counter -13%.
CCN(CC)c1ccc(S(=O)(=O)N2CCOCC2)cc1NC(=O)CSc1nncs1 was read as Six1-Eya2 blk -2, CtBP-E1A blk -5 and p53 reactivator -1%.
Screening CCCCN(CCCC)C(=S)N/N=C/c1c(C)[nH]n(-c2ccccc2)c1=O returned Six1-Eya2 blk -19, CtBP-E1A blk -19, RORgamma inh 1.6µM*, p53 reactivator -4% and VP16 counter 5µM*.
For Cc1cc(C)c(OCC(=O)Nc2ccc(S(=O)(=O)N3CCOCC3)cc2)c(C)c1 the results were Six1-Eya2 blk -2, CtBP-E1A blk -4, RORgamma inh 11µM*, p53 reactivator 15% and VP16 counter inconclusive.
O=C(N/N=C/c1cc([N+](=O)[O-])ccc1O)c1c[nH]c2ccccc12 was read as Six1-Eya2 blk -86*, CtBP-E1A blk -78*, RORgamma inh 5µM*, p53 reactivator 5% and VP16 counter inconclusive.
`CCOCCCNC(=S)NCCNc1nc2c(C)cccc2cc1C#N` gave Six1-Eya2 blk 2, CtBP-E1A blk 9, RORgamma inh 0.25µM*, p53 reactivator -12% and VP16 counter 3.2µM*.
`COc1cc(C(=O)Cc2nc3ccccc3n2C)cc(OC)c1OC` gave Six1-Eya2 blk 9, CtBP-E1A blk 24, RORgamma inh 6.3µM*, p53 reactivator 12% and VP16 counter 13µM*.
`CCOC(=O)c1ccc(NC(=S)N(CCN(C)C)C(C)c2ccncc2)cc1` (stereo not drawn) gave Six1-Eya2 blk 1, RORgamma inh 0%, p53 reactivator -3% and VP16 counter 1%.
Screening COC(=O)C(=Cc1cc(Br)c(OC)c(Br)c1)C(=O)OC returned RORgamma inh inconclusive and VP16 counter -17%.
CCOC(=O)C1(CC2CCCCO2)CCN(Cc2nccn2-c2ccc(OC)cc2)CC1 (stereo not drawn) was read as Six1-Eya2 blk 6, CtBP-E1A blk -2, RORgamma inh 7.1µM*, p53 reactivator -2% and VP16 counter inconclusive.
`CC(=O)c1ccc(-c2ccc(-c3cc(=O)oc4c(C(C)C)ccc(C)c34)cc2)cc1` gave Six1-Eya2 blk 3, CtBP-E1A blk -1, RORgamma inh inconclusive, p53 reactivator 1% and VP16 counter 11µM*.
Screening COc1ccc(-n2c(-c3ccccc3)c[n+]3c2CCC3)cc1 returned Six1-Eya2 blk -1, CtBP-E1A blk 1, RORgamma inh inconclusive, p53 reactivator 1% and VP16 counter inconclusive.
For Fc1ccc(NC(=S)N2CCc3ccccc32)cc1 the results were Six1-Eya2 blk 3, RORgamma inh 11µM*, p53 reactivator 22% and VP16 counter inconclusive.
For Cc1ccc(O)c(C(=O)CC(=O)c2cccc(F)c2)c1 the results were Six1-Eya2 blk -6, CtBP-E1A blk -3, RORgamma inh 7.9µM*, p53 reactivator inconclusive and VP16 counter 7.1µM*.
O=C1c2sc3nc4n(c(=O)c3c2CCC1Br)CCCCC4 (stereo not drawn) was read as Six1-Eya2 blk -3, CtBP-E1A blk 5, RORgamma inh 10µM*, p53 reactivator 4% and VP16 counter 20µM*.
CC(=O)/C(N=Nc1nc2c([nH]1)c(=O)n(C)c(=O)n2C)=C(\C)O was read as Six1-Eya2 blk 17, CtBP-E1A blk 0, RORgamma inh 1%, p53 reactivator 0% and VP16 counter -1%.
CCOC(=O)C1CCCN(C(=O)c2cc(C#N)cs2)CC1 (stereo not drawn) was read as Six1-Eya2 blk 3 and CtBP-E1A blk 5.

Screening results (PubChem BioAssay)
